# The list is not random: actives were taken first. Their share in the collection is about 3%.
# FBA Mtb inh: Mtb fructose-bisphosphate aldolase inhibition. AID 588726. inhibition, % at 1 µM. purified M. tuberculosis FBA, fluorescence read-out. P9WQA3. 2.3% of 360,000 active
# Target sequence (P9WQA3 whole entry, looked up): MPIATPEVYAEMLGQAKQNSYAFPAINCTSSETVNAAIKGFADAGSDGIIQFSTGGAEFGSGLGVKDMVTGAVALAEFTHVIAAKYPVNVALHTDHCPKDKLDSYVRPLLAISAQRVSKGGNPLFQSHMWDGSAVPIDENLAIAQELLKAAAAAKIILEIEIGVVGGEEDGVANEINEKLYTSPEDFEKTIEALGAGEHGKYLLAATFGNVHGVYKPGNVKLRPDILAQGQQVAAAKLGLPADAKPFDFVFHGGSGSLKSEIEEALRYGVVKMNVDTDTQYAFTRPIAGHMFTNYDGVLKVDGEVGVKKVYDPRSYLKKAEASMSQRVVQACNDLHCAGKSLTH
# GDH-TPI counter-1: counter-screen for M. tuberculosis FBA inhibitors: GDH-TPI coupled enzymes; GDH-TPI coupled enzyme counterscreen, NADH absorbance; inhibition, % at 4.8 µM; 1.2% of 360,000 active; AID 588335; in the data active = inhibition above about 30%
# Mtb BioA inh: blocks M. tuberculosis BioA enzyme activity; purified M. tuberculosis BioA enzyme, plate reader; inhibition, % at 9.99 µM; 0.096% of 360,000 active; AID 602481; in the data active = inhibition above about 40%
# Vc quorum ag: quorum light induction in luxS cqsA deficient V. cholerae | V. cholerae BH1578 lux reporter, luminescence, 6 h | 0.16% of 350,000 active | activation, % at 18.7 µM | AID 588436; in the data active = activation mostly above about 9.7%, no sharp cut-off
# Mtb FBA inh conf: Mtb FBA inhibition, confirmed; shares compounds with FBA Mtb inh; purified M. tuberculosis FBA, fluorescence read-out; inhibition, % at 1 µM; 78% of 5,600 active; AID 651616
# GDH-TPI counter-2: counter-screen for M. tuberculosis FBA inhibitors: GDH-TPI coupled enzyme inhibition | 81% of 5,600 active | inhibition, % at 1 µM | GDH-TPI coupled enzyme counterscreen, fluorescence | shares compounds with FBA Mtb inh; in the data active = inhibition above about 10%
# Hits are given with their value; – = inactive; · = not tested or not shown; + = active, no number. Rule as the data show it, unless noted: active = inhibition above about 27%; inactive = the rest.
SMILES,FBA Mtb inh,GDH-TPI counter-1,Mtb BioA inh,Vc quorum ag,Mtb FBA inh conf,GDH-TPI counter-2
COc1ccc(/C=N/NC(=O)c2c(C)nc3ccc(Cl)cn23)cc1OC,–,–,–,–,·,·
Cc1nnc(SCC(=O)N2CCCC(C(=O)c3ccc(Cl)cc3)C2)o1 (stereo unspecified),–,–,–,–,·,·
Cn1c2ccccc2c2c(C(=O)N3CCC4(CC3)OCCO4)cn(C3CCCC3)c(=O)c21,28,–,–,–,58,47
COc1ccc2[nH]c(-c3ccccc3)cc2c1,100,–,–,–,91,71
CC(C)C(=O)NCCn1ccc2ccccc21,30,–,–,–,102,88
COC(=O)[C@@]12CCCN1[C@H](c1ccc(-c3ccc(OC)cc3)c(OC)c1)[C@@H]1C(=O)N(C)C(=O)[C@@H]12,29,–,–,–,+,+
CN1CCN(C(=O)C[C@H]2C[C@H]3c4cc(NC(=O)NC5CCCC5)ccc4O[C@H]3[C@H](CO)O2)CC1,·,·,–,·,·,·
Cc1cc(OCC(=O)NCc2cccnc2)c2c(C)c(C)c(=O)oc2c1,30,–,–,–,140,122
O=C(C[C@@H]1CC[C@@H]2NC[C@H](O)COC[C@H]2O1)Nc1ccccc1,·,·,–,·,·,·
CC(C)NC(=O)N(C)C[C@H]1Oc2cc(C#CCN(C)C)ccc2S(=O)(=O)N([C@H](C)CO)C[C@H]1C,·,·,–,·,·,·
CC(C)C(=O)Nc1ccc2c(c1)C(=O)N(C)[C@@H]1CC[C@H](CC(=O)N[C@H](C)c3ccccc3)O[C@H]1CO2,·,·,–,·,·,·
CN1CCN(C(=O)c2cccc(-c3cnc4cnc(-c5ccccc5Oc5ccccc5)cn34)c2)CC1,36.5,–,–,–,113.1,101.7
CN(CC(=O)Nc1ccc(Cl)c(S(=O)(=O)N(C)C)c1)Cc1ccccc1,53,–,–,–,+,+
O=c1[nH]c2ccccc2nc1-c1ccccc1,45,31,–,–,79,76
C[C@H]1CCCCO[C@@H](CN(C)C)[C@@H](C)CN([C@@H](C)CO)C(=O)c2cc(NS(=O)(=O)c3ccc(F)cc3)ccc2O1,·,·,–,·,·,·
CO[C@H]1CN(C)C(=O)c2ccc(NC(=O)C3CC3)cc2OC[C@@H](C)N(C(=O)c2ccccc2)C[C@@H]1C,·,·,–,·,·,·
O=C(Cn1c(=O)[nH]c2ccccc2c1=O)N1CCN(Cc2ccc3c(c2)OCO3)CC1,–,–,–,–,·,·
NC(=O)c1sc2nc(-c3ccco3)ccc2c1N,53,–,–,32,+,+
Cc1ccc(S(=O)(=O)Nc2ccccc2C(=O)NCc2cccnc2)cc1,51,–,·,–,59,48
Cc1ccnc(NC(=O)c2cc(S(=O)(=O)N3CCCCC3)ccc2Cl)c1,38,–,·,–,92,84
CCOC(=O)c1c(NC(=O)C2C3C=CC(C3)C2C(=O)O)sc2c1CC(C)CC2 (stereo unspecified),35,–,·,–,58,51
FC(F)(F)c1cccc(-c2ccn3ncnc3n2)c1,33,–,·,–,–,–
CCCNC(=O)COC(=O)c1cc2c(=O)n3ccccc3nc2s1,76,–,·,–,–,–
COC(=O)C1=CN(C2CC2)C=C(C(=O)OC)C1c1ccc(C(=O)OC)cc1,44,–,–,–,–,–
COCCNC(=O)CSc1ccc(-c2nc3ccccc3[nH]2)cn1,31.0,31.0,–,–,–,–
SMILES,FBA Mtb inh,GDH-TPI counter-1,Mtb BioA inh,Vc quorum ag,Mtb FBA inh conf,GDH-TPI counter-2
COCC(=O)Nc1ccc2c(c1)OC[C@H](C)N(CC1CCCCC1)C[C@H](C)[C@H](OC)CN(C)C2=O,·,·,–,·,·,·
N=C(N)n1c(N)nc2ccccc2c1=O,59,–,–,–,–,11
COc1cc(C(=O)NCCNc2nc3c(C)cccc3cc2C#N)cc(OC)c1OC,–,–,–,–,·,·
Cc1cc(OCC(=O)NCCCn2ccnc2)c2c(C)c(C)c(=O)oc2c1,76,–,–,–,38,29
COc1ccc(N2CCN(c3nc4c(C)cccn4c(=O)c3/C=C(\C#N)C(N)=O)CC2)cc1,32.4,–,–,–,–,–
CC(=O)c1ccc(NC(=S)Nc2cccc3ccccc23)cc1,53,–,–,–,76,60
CC(C)NC(=O)Nc1ccc2c(c1)C(=O)N(C)[C@@H]1CC[C@H](CC(=O)Nc3ccccc3)O[C@H]1CO2,·,·,–,·,·,·
COc1cccc(/C=N/c2oc(-c3ccccc3)cc2C#N)c1O,54,–,·,–,–,–
Cn1cc(-c2nc3ccccc3[nH]2)c2ccccc21,43.9,–,–,–,–,–
Cc1c(Cc2ccccc2)c(=O)oc2c(O)c(O)ccc12,–,–,·,–,·,·
O=C(Oc1nsnc1N1CCOCC1)N1CCCC1,–,–,–,–,·,·
COc1ccccc1Oc1nc(-c2ccccc2)cc(C)c1S(C)(=O)=O,64,–,–,–,37,43
CN1CCN(S(=O)(=O)c2cccc(C(=O)NCc3ccc(Cl)cc3)c2)CC1,64,–,–,–,48,44
Cc1ccccc1N1C(N)=NC(N)=NC1(C)C,76,–,–,–,+,+
c1ccc(-c2ncc3ccccn23)cc1,–,–,·,–,·,·
C[C@H](O)C#Cc1ccc2c(c1)O[C@@H](CN(C)C(=O)C1CCC1)[C@H](C)CN([C@H](C)CO)S2(=O)=O,·,·,–,·,·,·
O=C(C[C@H]1CC[C@@H]2[C@H](COC[C@H](O)CN2C(=O)c2ccccc2F)O1)N1CCN(c2ccccc2)CC1,·,·,–,·,·,·
C[C@@H]1CN([C@@H](C)CO)S(=O)(=O)c2ccc(C#CCC3CCCC3)cc2O[C@H]1CN(C)Cc1cccc(C(=O)O)c1,·,·,–,·,·,·
CCN(C(=O)c1cc2c(=O)n3cccc(C)c3nc2s1)C1CCCCC1,–,–,–,–,·,·
C[C@H](NC(=O)C[C@@H]1C=C[C@H](NC(=O)Cc2ccccn2)[C@H](CO)O1)c1ccccc1,·,·,–,·,·,·
C[C@@H]1CN([C@H](C)CO)C(=O)Cc2cc(NC(=O)C3CC3)ccc2O[C@@H]1CN(C)Cc1ccc(-c2ccccc2)cc1,·,·,–,·,·,·
Cc1noc(C)c1NC(=O)N(C)C[C@H]1OCCCC[C@H](C)Oc2ccc(NC(=O)NC(C)C)cc2C(=O)N([C@@H](C)CO)C[C@@H]1C,·,·,–,·,·,·
COc1cc(C2c3c([nH]c(=O)[nH]c3=O)Nc3ccc4ccccc4c32)ccc1O (stereo unspecified),–,–,–,–,·,·
O=[N+]([O-])c1ccc(Oc2ccc(/C=N/O)cc2)nc1,–,–,·,–,·,·
CCC(=O)N1C[C@@H]2[C@H](c3ccccc31)[C@H](CO)N2CC1CCCC1,·,·,–,·,·,·
Cc1cccc(-n2c(=O)[nH]c3c(C(N)=O)nc(CC(C)C)nc32)c1,46,–,–,·,94,76
C[C@@H]1C(c2ccc(F)cc2)=NN(c2ccccc2)[C@H]1C(=O)N1CCOC1=O,–,–,–,–,·,·

# Assay outcomes deposited in PubChem BioAssay by several laboratories.
